Compound activity (PubChem)
Sampled rows, rich in hits. Any-hit rate of the full collection: about 5.7%.
AHR activator: AHR activators, primary screen, cell-based, luminescence, luciferase reporter, human; AHR-responsive luciferase reporter cells; activation, % at 5 µM; 2.5% of 320,000 active; AID 2796, 2010; in the data active = activation above about 47%;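 also: 0% = vehicle wells and 100% = reference agonist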
Target sequence (P35869 whole entry, looked up): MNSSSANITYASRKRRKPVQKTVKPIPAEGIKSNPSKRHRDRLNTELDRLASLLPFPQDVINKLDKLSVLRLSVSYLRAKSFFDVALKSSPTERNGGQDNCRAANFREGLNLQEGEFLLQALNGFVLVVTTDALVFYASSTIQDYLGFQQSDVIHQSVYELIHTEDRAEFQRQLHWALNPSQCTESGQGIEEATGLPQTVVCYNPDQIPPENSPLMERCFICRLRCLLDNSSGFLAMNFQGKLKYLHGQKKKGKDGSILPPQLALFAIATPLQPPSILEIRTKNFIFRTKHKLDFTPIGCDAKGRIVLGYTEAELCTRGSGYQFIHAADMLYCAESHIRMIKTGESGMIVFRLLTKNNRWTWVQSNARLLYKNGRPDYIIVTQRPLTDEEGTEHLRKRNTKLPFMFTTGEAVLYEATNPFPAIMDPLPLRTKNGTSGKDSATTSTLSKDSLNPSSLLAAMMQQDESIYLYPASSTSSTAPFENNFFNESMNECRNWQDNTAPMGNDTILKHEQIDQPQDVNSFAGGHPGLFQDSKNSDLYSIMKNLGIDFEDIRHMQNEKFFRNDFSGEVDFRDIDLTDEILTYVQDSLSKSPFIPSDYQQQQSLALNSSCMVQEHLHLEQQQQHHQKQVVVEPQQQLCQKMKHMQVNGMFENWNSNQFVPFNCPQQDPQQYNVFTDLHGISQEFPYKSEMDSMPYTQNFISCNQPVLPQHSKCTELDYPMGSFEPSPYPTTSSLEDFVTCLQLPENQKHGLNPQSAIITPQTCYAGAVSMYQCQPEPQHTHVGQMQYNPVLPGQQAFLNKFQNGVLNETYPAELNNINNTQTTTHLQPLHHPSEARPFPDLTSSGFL
ssDAF-12 act: S. stercoralis DAF-12 nuclear receptor activators, primary screen, cell-based, luminescence, HEK293, GRIP1 co-expression, lit1-tk-luc; 1% of 370,000 active; AID 652126, 2013; HEK293 ssDAF-12/GRIP1 lit1-tk-luc reporter; % of 3 µM dafachronic acid response; Nuclear hormone receptor DAF-12 (Strongyloides stercoralis); activation, % at 6.8 µM;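 active = activation above the mean over all tested compounds plus 3 SD, cut at about 0.9% in these data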;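 also: 0% = DMSO-only wells and 100% = 3 µM delta7-dafachronic acid wells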
hcDAF-12 act: H. contortus DAF-12 nuclear receptor activators, primary screen, cell-based, luminescence, HEK293, lit1-tk-luc reporter; HEK293 hcDAF-12 lit1-tk-luc reporter; 0% DMSO, 100% Δ7-dafachronic acid; activation, % at 6.8 µM; 1.4% of 370,000 active;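 active = activation above the mean of all tested compounds plus 3 SD, cut at about 5.5% in these data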;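 also: 100% = response to 3 µM Δ7-dafachronic acid high control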
DAX1 inh-1: DAX1 (NR0B1) inhibitors on StAR promoter, primary screen, cell-based, luminescence, SF-1 (NR5A1), full-length DAX-1; HEK293T StAR-luciferase reporter, SF-1/DAX-1 repression relief; inhibition, % at 6.8 µM; 1.1% of 370,000 active; AID 652010, 2013;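 active = inhibition above the mean over all tested compounds plus 3 SD, cut at about 3.6% in these data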;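 also: 0% = DAX-1 cells with DMSO and 100% = cells lacking DAX-1 with DMSO; higher inhibition means more luminescence from relief of DAX-1 repression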
DAX1 inh-2: DAX1 (NR0B1) inhibitors, primary screen, cell-based, HEK293, Gal4-DAX1, luciferase luminescence; Nuclear receptor subfamily 0 group B member 1 (Homo sapiens), P51843; HEK293 Gal4-DAX1 luciferase reporter; inhibition, % at 6.75 µM; 0.99% of 340,000 active;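 active = inhibition above the mean over all tested compounds plus 3 SD, cut at about 4.2% in these data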;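 also: 0% = DAX1-transfected cells with DMSO and 100% = empty-vector control cells with DMSO; inhibition shows as a rise in luminescence from relieved DAX1 repression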
hgDAF12 agonist: H. glycines DAF-12 receptor agonists, primary screen, cell-based, luminescence, HEK293, GAL4 fusion, UAS-luciferase; Nuclear hormone receptor DAF-12 (Heterodera glycines), GAL4 fusion; HEK293 GAL4-hgDAF12 UAS-luciferase reporter, agonist luminescence; normalized to butyrate control; activation, % at 6.8 µM; 1.8% of 370,000 active; AID 687014, 2013;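 active = activation above a cutoff set at the mean of all screened compounds plus 3 SD, cut at about 10% in these data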;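 also: 0% = DMSO wells and 100% = sodium butyrate wells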
DAX1 conf: DAX1 (NR0B1) inhibitors relieving SF-1 repression, confirmation, cell-based, luminescence, HEK293T, full-length DAX-1, SF-1 activated StAR promoter; shares compounds with DAX1 inh-1; HEK293T StAR-promoter luciferase reporter, SF-1/DAX-1 repression; inhibition, % at 6.8 µM; 87% of 2,400 active; AID 652134, 2013;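 active = inhibition above the average of every tested compound plus 3 SD, cut at about 3.8% in these data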;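 also: 0% = DAX-1 cells with DMSO and 100% = no DAX-1 control cells with DMSO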
SF1 mutant ctr: StAR reporter signal changes without DAX1, counter-screen for DAX1 inhibitor project, cell-based, luminescence, AF-2 mutant SF-1, transactivation. shares compounds with DAX1 inh-1. HEK293 StAR-luciferase, SF-1 AF2 mutant. inhibition, % at 6.8 µM. 78% of 2,400 active. AID 652136, 2013;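 active = inhibition above the mean of all tested compounds plus 3 SD, cut at about 3% in these data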;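 also: 0% = DAX-1 transfected cells with DMSO and 100% = cells without DAX-1 with DMSO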
An asterisk follows results filed as active.

Screening COCCn1c(/C=C/c2ccccc2)nc2ccccc21 returned AHR activator 5.6, ssDAF-12 act -0.4, hcDAF-12 act 2.9, DAX1 inh-1 9.8*, DAX1 inh-2 1.1, hgDAF12 agonist 11.3*, DAX1 conf 9.7* and SF1 mutant ctr 3.5*.
Screening COCCN(C(=S)Nc1ccc(OC)c(Cl)c1)C1CCN(C(C)=O)CC1 returned ssDAF-12 act -1.3, hcDAF-12 act -2.0, DAX1 inh-1 -0.4, DAX1 inh-2 -0.1 and hgDAF12 agonist 0.7.
CC(=O)c1c(C)[nH]c(C(=O)Nc2ccccn2)c1C was read as AHR activator 71.0*, ssDAF-12 act -0.1, hcDAF-12 act 2.0, DAX1 inh-1 7.5*, DAX1 inh-2 0.3, hgDAF12 agonist 7.5, DAX1 conf 9.1* and SF1 mutant ctr 6.3*.
For Cc1[nH]c2ccccc2c1/C=N/Nc1ccccn1 the results were ssDAF-12 act -0.4, hcDAF-12 act -0.4, DAX1 inh-1 -0.1 and hgDAF12 agonist 3.1.
For COc1ccc(Nc2nc(N)c([N+](=O)[O-])c(NC3CCCCC3)n2)cc1 the results were AHR activator 14.2, ssDAF-12 act -1.2, hcDAF-12 act -1.9, DAX1 inh-1 -0.5, DAX1 inh-2 -1.9 and hgDAF12 agonist -1.1.
For O=C(Nc1ccc(N2CCOCC2)c(Cl)c1)c1cccnc1Cl the results were AHR activator -1.7, ssDAF-12 act -1.1, hcDAF-12 act -1.1, DAX1 inh-1 0.8, DAX1 inh-2 0.9 and hgDAF12 agonist -0.7.
Screening Cc1nc(C)c(C(=O)N2CCCC(C(=O)c3ccc4ccccc4c3)C2)s1 (stereo unspecified) returned AHR activator -4.0, ssDAF-12 act -0.9, hcDAF-12 act -1.1, DAX1 inh-1 -2.0, DAX1 inh-2 0.3 and hgDAF12 agonist -2.1.
`Cc1n[nH]c(C)c1NC(=O)CN1CCN(S(=O)(=O)c2ccc(C(F)(F)F)cc2)CC1` gave ssDAF-12 act -1.2, hcDAF-12 act 0.1, DAX1 inh-1 4.6*, DAX1 inh-2 -0.6, hgDAF12 agonist -0.9, DAX1 conf 0.5 and SF1 mutant ctr 5.2*.
`C[C@@H]1CN([C@@H](C)CO)C(=O)CCCn2nncc2CO[C@H]1CN(C)S(=O)(=O)c1cccc(C#N)c1` gave ssDAF-12 act -1.3, hcDAF-12 act -0.6, DAX1 inh-1 0.1, DAX1 inh-2 0.3 and hgDAF12 agonist 0.7.
Screening COC(=O)c1cc(S(=O)(=O)N2CCN(c3cccc(OC)c3)CC2)cn1C returned AHR activator 0.3, ssDAF-12 act -0.8, hcDAF-12 act -2.1, DAX1 inh-1 -1.7, DAX1 inh-2 1.0 and hgDAF12 agonist 1.1.
For Cc1ccc2nc(N(CCCN(C)C)C(=O)c3ccc4ncsc4c3)sc2c1 the results were AHR activator -2.6, ssDAF-12 act -0.6, hcDAF-12 act 2.8, DAX1 inh-1 6.4*, DAX1 inh-2 0.4, hgDAF12 agonist 6.6, DAX1 conf 10.6* and SF1 mutant ctr 7.8*.
Screening CCCN1CCN(CCCNC(=O)c2ccc3c(c2)NC(=O)c2ccccc2S3)CC1 returned AHR activator -1.3, ssDAF-12 act -0.6, hcDAF-12 act 1.1, DAX1 inh-1 6.1*, DAX1 inh-2 1.0, hgDAF12 agonist 2.0, DAX1 conf 4.4* and SF1 mutant ctr 1.1.
Screening O=c1oc2cc(O)ccc2cc1-c1nc2c(s1)CCc1ccccc1-2 returned AHR activator 13.7, ssDAF-12 act -1.6, hcDAF-12 act 3.6, DAX1 inh-1 -0.5, DAX1 inh-2 0.5 and hgDAF12 agonist 2.3.
For O=C(NC(=S)Nc1cccnc1Cl)c1ccco1 the results were AHR activator 13.8, ssDAF-12 act -0.6, hcDAF-12 act 2.2, DAX1 inh-1 2.1, DAX1 inh-2 2.1 and hgDAF12 agonist 8.3.
For CC(C)c1ccc(NC2CCCN(C(=O)CN3C(=O)CSC3=O)C2)cc1 (stereo unspecified) the results were AHR activator 4.0, ssDAF-12 act -1.5, hcDAF-12 act -1.0, DAX1 inh-1 2.1, DAX1 inh-2 -0.5 and hgDAF12 agonist -1.2.
Screening CN1OC[C@@H]2CN[C@H](c3ccc(-c4ccc(C#N)cc4)cc3)C[C@@H]21 returned ssDAF-12 act 0.6, hcDAF-12 act 3.0, DAX1 inh-1 5.4*, DAX1 inh-2 2.7, hgDAF12 agonist 12.2*, DAX1 conf 13.6* and SF1 mutant ctr 8.1*.
`CC1CCN(c2nc3ccc(C(=O)NCCCN4CCCCC4)cc3s2)CC1` gave AHR activator -10.7, ssDAF-12 act -0.5, hcDAF-12 act 3.5, DAX1 inh-1 5.9*, DAX1 inh-2 -0.5, hgDAF12 agonist 11.4*, DAX1 conf 12.3* and SF1 mutant ctr 7.2*.
`COc1ccc(CNC(=O)/C=C/c2ccccc2[N+](=O)[O-])cc1` gave AHR activator 10.2, ssDAF-12 act -1.4, hcDAF-12 act 0.2, DAX1 inh-1 -0.1, DAX1 inh-2 -1.1 and hgDAF12 agonist 2.7.
Screening Cc1nn2c3c(cnc2c1-c1ccccc1)C(=O)CCC3 returned AHR activator 6.0, ssDAF-12 act -0.5, hcDAF-12 act -0.4, DAX1 inh-1 0.9, DAX1 inh-2 0.1 and hgDAF12 agonist -0.6.
COc1ccc(C)cc1NC(=O)C(OC(=O)c1cnccn1)c1ccccc1 (stereo unspecified) was read as AHR activator 32.2, ssDAF-12 act -0.6, hcDAF-12 act -1.8, DAX1 inh-1 0.8, DAX1 inh-2 -0.7 and hgDAF12 agonist -0.8.
`CC(=O)c1cccc(NC(=O)/C(=C\c2ccco2)NC(=O)c2ccco2)c1` gave AHR activator 21.6, ssDAF-12 act -1.3, hcDAF-12 act -1.2, DAX1 inh-1 4.9*, DAX1 inh-2 1.3, hgDAF12 agonist -0.3, DAX1 conf 0.8 and SF1 mutant ctr 0.7.
